Shown are actives, neighbours in structure and some others; about 2.1% of the full set was active somewhere.
Myeloid diff 2 = promotes myeloid progenitor differentiation; ER-HoxA9 myeloid progenitors, lysozyme-GFP differentiation, flow cytometry; calls only at 10 µM; hit rate 1% among 360,000; AID 624256;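 active = normalized GFP-positive differentiation at or above the plate's own cutoff, the solvent-only control mean plus 3 SD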;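 also: cells exposed to compound for four days before flow analysis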
HNF4A DNA FP = change in binding of human HNF4 alpha to DNA; P41235; HNF4a-FITC DNA binding, fluorescence polarization, 1 h; activity change, % at 10 µM; hit rate 0.3% among 360,000; in the data active = activity change above about 30%, passing the limit was not always enough
Target sequence (P41235 whole entry, looked up): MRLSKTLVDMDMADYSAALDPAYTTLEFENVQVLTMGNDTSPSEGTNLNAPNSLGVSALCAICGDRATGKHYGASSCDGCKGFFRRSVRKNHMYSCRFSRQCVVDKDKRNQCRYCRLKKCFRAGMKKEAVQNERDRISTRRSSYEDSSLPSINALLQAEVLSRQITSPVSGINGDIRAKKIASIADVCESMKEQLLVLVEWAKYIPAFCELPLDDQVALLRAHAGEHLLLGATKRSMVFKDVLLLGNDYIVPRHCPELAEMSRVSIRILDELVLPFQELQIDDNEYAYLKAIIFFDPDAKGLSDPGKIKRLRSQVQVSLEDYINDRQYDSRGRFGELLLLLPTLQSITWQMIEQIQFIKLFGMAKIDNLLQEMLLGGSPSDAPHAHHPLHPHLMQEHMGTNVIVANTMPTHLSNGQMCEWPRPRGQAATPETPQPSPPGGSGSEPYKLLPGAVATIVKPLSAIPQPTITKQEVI
Rpn11 inh = blocks the human proteasome subunit Rpn11; human 26S proteasome, Ub4-pepOG fluorescence polarization; 20S core pre-blocked with epoxomicin; inhibition, % at 20 µM; hit rate 0.59% among 360,000; AID 588493;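 active = inhibition at 20 µM, scaled to each plate's controls, above about 33%, limit read from the data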
TPT1 inh = C. albicans TPT1 enzyme inhibition | recombinant caTPT1, FP RNA substrate dephosphorylation | inhibition, % at 5 µM | hit rate 0.81% among 300,000;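 active = inhibition above the mean of all tested compounds plus 3 SD, set per screening campaign, cut at about 24% in these data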;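 also: plate controls were DMSO alone for no effect and ferristatin control at 100 nM for full effect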
Myeloid diff = myeloid differentiation induction; shares compounds with Myeloid diff 2; ER-HoxA9 myeloid progenitors, GFP/Mac1 double-positive flow; calls only; hit rate 2% among 2,300;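 active = share of green or green-and-red cells above 9 and 9% in run 1 or 4 and 3% in run 2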
GFP autofluor = flagged as fluorescent in myeloid differentiation counter-screen; shares compounds with Myeloid diff 2; ER-HoxA9 myeloid progenitors, no estrogen, GFP autofluorescence flow cytometry; vehicle wells 0%, positive control 100%; fluorescence response, % (test concentration not listed); hit rate 7.4% among 2,300;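 active = over 5% cells positive for green fluorescent reporter, or over 2% positive for both it and APC stain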;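 also: range taken on the double positive population between DMSO and positive control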
* hit, by the source's call; i = inactive; nt = no result shown; + = active, no number.

SMILES	Myeloid diff 2	HNF4A DNA FP	Rpn11 inh	TPT1 inh	Myeloid diff	GFP autofluor
C(=C\c1ccccn1)/c1ccccn1	i	3	-44	-1	i	0
CSc1cccc(CN(C)C(=O)C2CCC(=O)N(CCCN3CCCC3=O)C2)c1 (stereo not given)	i	-2	-2	-1	nt	nt
Oc1ccc(C[C@H]2CN([C@@H](Cc3ccccc3)CN3CCCC3CN3C(=S)NC[C@@H]3Cc3ccccc3)C(=S)N2CC2CCCCC2)cc1 (stereo not given in full)	i	4	nt	nt	nt	nt
CC(=O)N/N=C/c1cc(C(C)(C)C)cc(/C=N/NC(C)=O)c1O	+	-43	-62	-60	i	0
O=C(c1cc2ccccc2o1)N1CCN(c2cccc(Cl)c2)CC1	i	1	-29	2	nt	nt
O=C1C=CN2CCCCC2CC1 (stereo not given)	+	-4	-2	nt	i	5
c1cnc2ccc3ncccc3c2c1	i	-7	-4	0	nt	nt
CC(=O)NN1C(=O)/C(=C\c2ccc(Cl)cc2)SC1=S	i	5	4	-1	nt	nt
COc1cc(/C=C2\SC(=S)N(C(C(=O)O)c3ccccc3)C2=O)cc(OC)c1OC (stereo not given)	i	0	-3	4	nt	nt
CCNC(=O)NC1(C(=O)N2CCC(Cc3ccccc3)CC2)CCCCC1	+	0	7	nt	i	1
COc1ccc(CNC(=O)Cn2c(=O)oc3ccccc32)cc1OC	i	0	-2	4	i	1
Cc1cccc(/C=C2/S/C(=N/N=C3\CC4CCC3(C)C4(C)C)NC2=O)c1 (stereo not given)	i	3	-4	3	nt	nt
O=C1COc2ccc(C(=O)NCc3ccco3)cc2N1	i	1	-3	-3	i	0
Cc1ccc(O)c(NC(=O)c2cc(-c3ccccc3)on2)c1	+	-1	5	0	i	0
CCc1ccc(/C=C2\Oc3c(ccc(O)c3CN3CCN(CCO)CC3)C2=O)cc1	i	0	3	12	nt	nt
Cc1cccc(NC(=O)CC2CCC2)c1	i	3	5	-3	i	0
CCOc1cc(N2CCOCC2)c(OCC)cc1NC(=O)c1cc(S(=O)(=O)N2CCOCC2)ccc1F	i	-1	-1	nt	nt	nt
CCC/C=C1/CCCOC(C(=O)NCc2ccc(C)o2)(C(F)(F)F)C1 (stereo not given)	+	1	2	nt	i	0
CCOc1ccc2nc(N3CCC(C(=O)N4CCN(C5CCCCC5)CC4)CC3)sc2c1	i	-2	-3	1	i	0
CCOC(=O)C1=C(C)NC(C)=C(C(=O)OCC)C1C(=O)OCC(=O)N1CCc2ccccc2C1	i	-3	-3	-4	nt	nt
CCSCCC(NC1=CC(=O)CC(C)(C)C1)C(=O)O (stereo not given)	+	-1	5	-2	i	0
COc1ccc(OC)c(C(C(=O)NC2CCCCC2)N(C(=O)c2ccccn2)c2cccnc2)c1 (stereo not given)	i	-1	1	-3	nt	nt
COc1ccc(C=NCCc2ccc(OC)c(OC)c2)cc1OC	i	-7	6	nt	nt	nt
Nc1ccc(-c2nc3c(ccc4ccccc43)[nH]2)cc1	i	3	-2	1	nt	nt
C/C(=N\NC(=O)CNc1ccc(F)cc1)c1cc2ccccc2o1	+	3	-2	0	i	0
O=C(N/N=C/c1ccc(Cl)cc1Cl)c1cccc(N2CCCC2=O)c1	i	1	-4	-3	nt	nt
COc1cccc(NC(=O)CN(C)C(=O)CCNC(=O)c2ccc(Br)cc2)c1	i	0	0	0	nt	nt
CN(C)c1ccc(CNCc2cccnc2)cc1	i	-2	-3	-2	i	0
CNC(=S)N(CCc1c(C)[nH]c2ccc(OC)cc12)Cc1ccco1	i	3	6	0	nt	nt
CN(C)S(=O)(=O)c1ccc(NC(=O)COc2ncnc3sccc23)cc1	i	7	-1	6	nt	nt
